# Test results: article PMC7862700, “An all-to-all approach to the identification of sequence-specific readers for epigenetic DNA modifications on cytosine”
# Key:
# Assay in all cases: DAPPL (digital affinity profiling via proximity ligation, sequencing); 10 mM Tris-HCl pH 7.5, 50 mM NaCl, 1 mM DTT, 4% glycerol, room temperature, 30 min; GST-TFs on glutathione beads, 16-mer random dsDNA library, 0.1% formaldehyde crosslink after washing; high values mean tight binding
# Conditions in all cases: protein: recombinant; tags: N-terminal GST; dsDNA, one strand shown
# ELK1 = target: T1, ELK1 (Homo sapiens, UniProt P19419 1-428)
# T1 sequence: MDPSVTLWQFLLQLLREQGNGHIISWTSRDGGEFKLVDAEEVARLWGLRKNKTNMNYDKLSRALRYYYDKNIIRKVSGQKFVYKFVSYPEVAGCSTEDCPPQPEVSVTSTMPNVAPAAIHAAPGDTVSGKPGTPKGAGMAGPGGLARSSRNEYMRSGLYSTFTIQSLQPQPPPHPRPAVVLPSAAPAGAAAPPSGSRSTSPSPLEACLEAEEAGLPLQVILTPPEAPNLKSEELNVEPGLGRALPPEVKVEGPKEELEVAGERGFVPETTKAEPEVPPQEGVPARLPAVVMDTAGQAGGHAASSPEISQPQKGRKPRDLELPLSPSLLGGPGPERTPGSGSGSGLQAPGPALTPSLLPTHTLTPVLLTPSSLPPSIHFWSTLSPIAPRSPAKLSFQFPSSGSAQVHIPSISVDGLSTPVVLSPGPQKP
# Outline: (§1)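 Sequencing on an Illumina NextSeq500 followed washing, crosslinking with 0.1% formaldehyde, proximity ligation (BsaI/T4 ligase, 1 h, 37 °C) and PCR amplification of pools that had been incubated for 30 min at room temperature with 200 nmole of a random double-stranded 16-mer DNA library in Tris/NaCl/DTT/glycerol buffer. Each pool held DNA-barcoded human transcription factors, expressed in yeast as GST fusions and captured on glutathione beads, plus a tag-only sample. Binding signal is a hexamer's read frequency for a factor divided by its frequency in the tag-only sample.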
# ERG = target: T2, ERG (Homo sapiens, UniProt P11308 1-479)
# T2 sequence: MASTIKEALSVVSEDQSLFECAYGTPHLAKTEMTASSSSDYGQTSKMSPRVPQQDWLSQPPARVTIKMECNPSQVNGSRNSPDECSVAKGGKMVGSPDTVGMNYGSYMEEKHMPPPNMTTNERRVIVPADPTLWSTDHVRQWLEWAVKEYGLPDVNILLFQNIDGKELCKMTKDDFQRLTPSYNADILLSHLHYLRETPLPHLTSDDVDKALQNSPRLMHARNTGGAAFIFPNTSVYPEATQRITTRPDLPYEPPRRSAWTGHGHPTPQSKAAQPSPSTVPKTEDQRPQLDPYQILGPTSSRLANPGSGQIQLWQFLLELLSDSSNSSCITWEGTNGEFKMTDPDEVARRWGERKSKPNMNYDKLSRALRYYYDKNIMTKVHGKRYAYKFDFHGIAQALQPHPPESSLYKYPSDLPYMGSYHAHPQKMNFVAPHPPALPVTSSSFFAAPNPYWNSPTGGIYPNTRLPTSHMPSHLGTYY
# Outline: as §1
# ELK3 = target: T3, ELK3 (Homo sapiens, UniProt P41970 1-407)
# T3 sequence: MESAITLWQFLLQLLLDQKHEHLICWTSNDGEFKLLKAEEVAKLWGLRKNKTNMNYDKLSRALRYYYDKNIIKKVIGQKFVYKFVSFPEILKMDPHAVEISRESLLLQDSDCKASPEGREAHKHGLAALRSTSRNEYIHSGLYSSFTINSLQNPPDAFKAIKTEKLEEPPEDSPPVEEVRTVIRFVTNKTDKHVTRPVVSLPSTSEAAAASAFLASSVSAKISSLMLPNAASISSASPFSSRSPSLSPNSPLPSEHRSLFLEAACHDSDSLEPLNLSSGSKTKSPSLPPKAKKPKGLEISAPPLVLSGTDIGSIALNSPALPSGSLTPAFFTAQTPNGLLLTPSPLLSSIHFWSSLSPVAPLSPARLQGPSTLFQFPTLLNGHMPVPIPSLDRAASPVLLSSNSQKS
# Outline: as §1
# ELK4 = target: T4, ELK4 (Homo sapiens, UniProt P28324-2 1-405)
# T4 sequence: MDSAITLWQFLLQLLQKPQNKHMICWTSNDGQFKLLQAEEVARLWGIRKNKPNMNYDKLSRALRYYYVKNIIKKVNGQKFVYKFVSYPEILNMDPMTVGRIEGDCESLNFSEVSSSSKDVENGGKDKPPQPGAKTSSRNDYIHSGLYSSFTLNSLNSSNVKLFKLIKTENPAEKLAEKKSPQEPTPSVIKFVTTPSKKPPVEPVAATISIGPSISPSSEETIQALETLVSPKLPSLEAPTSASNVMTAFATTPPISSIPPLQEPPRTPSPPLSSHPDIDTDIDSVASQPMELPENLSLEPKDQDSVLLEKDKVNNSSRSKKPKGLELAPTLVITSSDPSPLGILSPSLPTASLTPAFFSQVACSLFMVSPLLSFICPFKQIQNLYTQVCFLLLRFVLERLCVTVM
# Outline: as §1
# ETV2 = target: T5, ETV2 (Homo sapiens, UniProt O00321 1-342)
# T5 sequence: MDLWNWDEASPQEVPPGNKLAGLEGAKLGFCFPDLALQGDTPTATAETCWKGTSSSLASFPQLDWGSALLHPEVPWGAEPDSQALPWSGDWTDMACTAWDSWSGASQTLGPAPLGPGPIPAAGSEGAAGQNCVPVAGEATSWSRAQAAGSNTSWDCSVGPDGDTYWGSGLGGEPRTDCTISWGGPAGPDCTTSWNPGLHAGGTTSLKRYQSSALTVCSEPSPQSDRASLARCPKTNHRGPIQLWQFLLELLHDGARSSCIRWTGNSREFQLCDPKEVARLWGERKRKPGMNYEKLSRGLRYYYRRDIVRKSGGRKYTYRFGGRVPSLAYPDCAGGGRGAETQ
# Outline: as §1
# ELF3 = target: T6, ELF3 (Homo sapiens, UniProt P78545 1-371)
# T6 sequence: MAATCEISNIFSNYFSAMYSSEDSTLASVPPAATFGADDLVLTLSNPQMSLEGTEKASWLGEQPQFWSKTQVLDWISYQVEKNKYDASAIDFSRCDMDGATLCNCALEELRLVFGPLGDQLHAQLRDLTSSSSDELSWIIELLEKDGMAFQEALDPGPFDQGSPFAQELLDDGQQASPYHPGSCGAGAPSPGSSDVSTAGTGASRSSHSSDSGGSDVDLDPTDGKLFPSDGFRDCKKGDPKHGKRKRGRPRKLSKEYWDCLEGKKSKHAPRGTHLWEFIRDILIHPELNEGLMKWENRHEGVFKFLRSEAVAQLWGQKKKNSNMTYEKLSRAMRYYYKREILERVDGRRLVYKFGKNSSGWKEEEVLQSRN
# Outline: as §1
# CRX = CRX (Homo sapiens, UniProt O43186 1-299)
# Chain of CRX (O43186 whole entry): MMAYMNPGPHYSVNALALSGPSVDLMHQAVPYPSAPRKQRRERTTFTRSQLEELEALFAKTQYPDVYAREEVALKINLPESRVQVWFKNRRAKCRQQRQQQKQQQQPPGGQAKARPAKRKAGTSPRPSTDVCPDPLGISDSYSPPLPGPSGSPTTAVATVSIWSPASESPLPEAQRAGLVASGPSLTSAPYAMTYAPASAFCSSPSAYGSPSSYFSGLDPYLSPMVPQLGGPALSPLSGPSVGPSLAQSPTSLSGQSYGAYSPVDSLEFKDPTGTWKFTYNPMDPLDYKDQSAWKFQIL
# Outline: as §1
# ERF = target: T7, ERF (Homo sapiens, UniProt P50548 1-548)
# T7 sequence: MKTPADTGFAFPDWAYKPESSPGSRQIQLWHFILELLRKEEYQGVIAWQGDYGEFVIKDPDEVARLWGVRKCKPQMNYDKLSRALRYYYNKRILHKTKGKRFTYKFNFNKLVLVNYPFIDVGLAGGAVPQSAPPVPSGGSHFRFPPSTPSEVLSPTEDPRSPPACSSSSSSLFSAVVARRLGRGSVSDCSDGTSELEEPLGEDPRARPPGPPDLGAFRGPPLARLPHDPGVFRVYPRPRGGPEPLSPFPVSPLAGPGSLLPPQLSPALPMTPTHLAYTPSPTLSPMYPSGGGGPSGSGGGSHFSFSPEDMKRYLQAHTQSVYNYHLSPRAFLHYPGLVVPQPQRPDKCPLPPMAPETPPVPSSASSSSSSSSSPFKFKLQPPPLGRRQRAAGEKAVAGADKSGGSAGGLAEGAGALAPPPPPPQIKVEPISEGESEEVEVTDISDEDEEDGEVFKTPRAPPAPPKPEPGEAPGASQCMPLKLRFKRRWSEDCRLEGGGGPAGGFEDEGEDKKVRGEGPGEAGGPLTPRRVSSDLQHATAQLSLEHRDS
# Outline: as §1
# GABPA = target: T8, GABPA (Homo sapiens, UniProt Q06546 1-454)
# T8 sequence: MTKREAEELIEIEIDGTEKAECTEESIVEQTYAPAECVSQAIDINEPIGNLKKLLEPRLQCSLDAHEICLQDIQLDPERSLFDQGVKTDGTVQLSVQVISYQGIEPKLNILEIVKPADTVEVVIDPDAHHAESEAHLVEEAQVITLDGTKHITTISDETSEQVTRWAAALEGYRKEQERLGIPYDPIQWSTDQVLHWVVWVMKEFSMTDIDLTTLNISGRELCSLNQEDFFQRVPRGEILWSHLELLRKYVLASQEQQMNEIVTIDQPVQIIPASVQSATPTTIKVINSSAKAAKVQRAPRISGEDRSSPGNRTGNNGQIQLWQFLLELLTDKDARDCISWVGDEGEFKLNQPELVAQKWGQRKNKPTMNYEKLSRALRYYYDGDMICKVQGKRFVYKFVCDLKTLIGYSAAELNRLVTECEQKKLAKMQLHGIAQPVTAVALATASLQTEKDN
# Outline: as §1
# ELF4 = ELF4 (Homo sapiens, UniProt Q99607 1-663)
# Chain of ELF4 (Q99607 whole entry): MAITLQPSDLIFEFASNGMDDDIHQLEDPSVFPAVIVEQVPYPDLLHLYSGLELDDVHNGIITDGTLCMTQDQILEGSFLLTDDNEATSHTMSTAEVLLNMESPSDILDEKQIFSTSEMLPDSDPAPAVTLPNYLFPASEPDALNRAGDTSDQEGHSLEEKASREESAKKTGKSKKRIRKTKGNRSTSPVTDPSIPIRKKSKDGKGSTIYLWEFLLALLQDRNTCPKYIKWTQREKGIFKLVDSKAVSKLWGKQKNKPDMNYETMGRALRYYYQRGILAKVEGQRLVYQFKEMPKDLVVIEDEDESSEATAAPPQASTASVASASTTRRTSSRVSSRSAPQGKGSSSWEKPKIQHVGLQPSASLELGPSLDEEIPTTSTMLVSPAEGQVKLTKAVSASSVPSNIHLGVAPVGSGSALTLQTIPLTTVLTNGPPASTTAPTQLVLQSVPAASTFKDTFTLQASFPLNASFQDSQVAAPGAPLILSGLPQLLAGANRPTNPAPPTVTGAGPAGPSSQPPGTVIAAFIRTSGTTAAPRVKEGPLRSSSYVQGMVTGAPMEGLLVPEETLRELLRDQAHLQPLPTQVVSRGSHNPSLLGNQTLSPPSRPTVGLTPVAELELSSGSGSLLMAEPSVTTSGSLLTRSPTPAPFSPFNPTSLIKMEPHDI
# Outline: as §1
# ETV6 = ETV6 (Homo sapiens, UniProt P41212 1-452)
# Chain of ETV6 (P41212 whole entry): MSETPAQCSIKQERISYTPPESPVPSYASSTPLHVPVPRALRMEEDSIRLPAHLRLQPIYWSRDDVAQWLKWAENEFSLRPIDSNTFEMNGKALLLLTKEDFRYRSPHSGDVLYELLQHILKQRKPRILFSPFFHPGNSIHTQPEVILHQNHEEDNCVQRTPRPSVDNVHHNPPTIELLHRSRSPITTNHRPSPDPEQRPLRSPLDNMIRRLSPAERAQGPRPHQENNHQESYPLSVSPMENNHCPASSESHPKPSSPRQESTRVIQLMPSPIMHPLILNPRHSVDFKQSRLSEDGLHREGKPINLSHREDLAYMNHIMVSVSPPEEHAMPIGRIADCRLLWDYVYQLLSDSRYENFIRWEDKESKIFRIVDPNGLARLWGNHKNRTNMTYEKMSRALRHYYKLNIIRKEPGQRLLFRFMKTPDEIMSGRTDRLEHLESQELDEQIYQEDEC
# Outline: as §1
Sequence,binding signal (ELK1),binding signal (ERG),binding signal (ELK3),binding signal (ELK4),binding signal (ETV2),binding signal (ELF3),binding signal (CRX),binding signal (ERF),binding signal (GABPA),binding signal (ELF4),binding signal (ETV6)
GTGTTA,"1.02 fold enrichment (6-mer frequency, TF over GST control)","1.01 fold enrichment (6-mer frequency, TF over GST control)","1.02 fold enrichment (6-mer frequency, TF over GST control)","1.04 fold enrichment (6-mer frequency, TF over GST control)","1.01 fold enrichment (6-mer frequency, TF over GST control)","1.15 fold enrichment (6-mer frequency, TF over GST control)","1.11 fold enrichment (6-mer frequency, TF over GST control)","1.06 fold enrichment (6-mer frequency, TF over GST control)",–,–,–
GCAACA,"1.03 fold enrichment (6-mer frequency, TF over GST control)",–,–,"1.08 fold enrichment (6-mer frequency, TF over GST control)","1.03 fold enrichment (6-mer frequency, TF over GST control)",–,–,"1.01 fold enrichment (6-mer frequency, TF over GST control)","1.08 fold enrichment (6-mer frequency, TF over GST control)","1.06 fold enrichment (6-mer frequency, TF over GST control)","1.03 fold enrichment (6-mer frequency, TF over GST control)"
